Screens: PubChem, several laboratories
Mcl1-Bid inh – Mcl-1/Bid interaction inhibition | Q07820 | TR-FRET Mcl-1/Bid-Dy647 peptide binding, 1536-well | inhibition, % at 21.7 µM | actives 0.97% (n = 220,000) | AID 1021;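 active = compounds that cut the binding signal by more than half at the single screening dose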;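 also: His-tagged Mcl-1 with europium anti-His antibody binding Bid BH3 peptide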
Mcl1-Noxa inh – disrupts binding of human Mcl-1 to Noxa peptide. Q07820. TR-FRET Mcl-1/Noxa peptide binding, 2 h. inhibition, % at 21.7 µM. actives 1.5% (n = 220,000);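 active = compounds that cut the protein-peptide binding signal by more than 50% relative to plate controls in a single-dose test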;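 also: His-tagged Mcl-1 with rhodamine Noxa BH3 peptide and terbium anti-His antibody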
14-3-3 Bad PPI – disrupts binding of bovine 14-3-3 zeta to phospho-Bad peptide. P63103. TR-FRET 14-3-3zeta/Dy647-pBad peptide displacement, 1 h. inhibition, % at 21.7 µM. actives 0.71% (n = 220,000);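 active = inhibition above about 70%, limit read from the data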
Target sequence (P63103 whole entry, looked up): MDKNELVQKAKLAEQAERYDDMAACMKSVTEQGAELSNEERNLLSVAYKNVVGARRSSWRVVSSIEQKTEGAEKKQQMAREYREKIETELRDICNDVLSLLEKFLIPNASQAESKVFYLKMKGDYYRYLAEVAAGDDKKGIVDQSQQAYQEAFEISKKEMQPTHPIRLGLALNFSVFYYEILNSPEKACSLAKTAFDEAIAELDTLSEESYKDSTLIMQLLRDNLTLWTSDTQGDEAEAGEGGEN
p47phox inh – blocks human p47phox regulatory protein of NADPH oxidases; actives 0.53% (n = 220,000); AID 1274; P14598; p47phox/p22phox peptide binding, fluorescence polarization, 2 h; inhibition, % at 24.7 µM;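 active = inhibition above about 30%, limit read from the data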
Target sequence (P14598 whole entry, looked up): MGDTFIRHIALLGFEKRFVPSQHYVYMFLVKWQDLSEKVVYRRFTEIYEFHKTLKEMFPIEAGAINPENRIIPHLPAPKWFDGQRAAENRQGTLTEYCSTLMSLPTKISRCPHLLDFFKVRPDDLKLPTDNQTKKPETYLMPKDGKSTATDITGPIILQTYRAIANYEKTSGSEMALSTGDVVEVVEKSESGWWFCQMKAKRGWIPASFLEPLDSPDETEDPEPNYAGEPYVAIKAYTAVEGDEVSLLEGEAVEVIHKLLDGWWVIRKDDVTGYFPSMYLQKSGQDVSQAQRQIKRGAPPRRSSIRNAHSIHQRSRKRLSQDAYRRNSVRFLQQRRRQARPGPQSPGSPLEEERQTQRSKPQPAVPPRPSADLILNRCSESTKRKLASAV
Bim-Mcl-1 – human Bim-Mcl-1 interaction inhibition; Q07820; Bead-based flow cytometry, Bim peptide-Mcl-1 binding; inhibition, % at 10 µM; actives 0.1% (n = 190,000); in the data active = inhibition above about 40%
Each line names hits and unclear results; the compound was inactive in the other large screens; [ ] = remark or other dose. The list is not random: actives were taken first. Their share in the collection is about 3.1%.

CCCCNC(=O)c1cccc(C(=O)NCCCC)c1	none
C=CCSc1nc2c(c(=O)[nH]c(=O)n2C)n1C/C=C(/C)Cl	Mcl1-Noxa inh 58
Cc1ccc(C)c(NC(=O)CN(C)C(=O)/C=C/c2ccco2)c1	none
COc1cc(OC)cc(C(=O)Nc2nnc(Cc3ccc(OC)c(OC)c3)s2)c1	none
O=C(O)C1Nc2c(C(=O)N3CCOCC3)cccc2C2C=CCC12 (stereo not drawn)	Mcl1-Noxa inh 80
CN(C)[C@@H]1C(=O)C(C(=O)NCN2CCCC2)=C(O)[C@@]2(O)C(=O)C3=C(O)c4c(O)cccc4[C@@](C)(O)C3CC12 (stereo partly drawn)	Mcl1-Bid inh 87, Mcl1-Noxa inh 103, 14-3-3 Bad PPI 85
O=C(O)c1ccc(Cl)c(S(=O)(=O)Nc2ccc3[nH]c(=O)[nH]c3c2)c1	Mcl1-Noxa inh 56 (no result: Bim-Mcl-1)
CCCCCCOc1ccc(/C(C)=N/NC2=NCCN2)cc1[N+](=O)[O-]	p47phox inh 51
COc1ccc(C(=O)C2CCCN(Cc3cn[nH]c3-c3ccc(F)cc3)C2)cc1OC (stereo not drawn)	Mcl1-Bid inh 96
Cc1ccc(N2C(=O)CC(Sc3ccccc3C(=O)O)C2=O)cc1C (stereo not drawn)	none
Cc1c(Cc2ccccc2)sc(/N=C/c2ccc3ccccc3c2)c1C(N)=O	none
O=C(O)c1ccc(NC2CC(=O)N(Cc3ccccc3)C2=O)cc1 (stereo not drawn)	none
Cc1ccc(C(=O)Nc2ccc(NC(=O)c3cccs3)cc2)cc1[N+](=O)[O-]	none
O=C(/C=C/c1ccccc1)NCCSc1ccc(Cl)cc1	none
CC(C)c1cc(C(F)(F)F)n2nc(C(=O)Nc3ccc(-n4cnnn4)cc3)cc2n1	none (no result: Bim-Mcl-1)
CSc1nc2ccc3nc(NC(=O)c4ccccc4)sc3c2s1	Mcl1-Bid inh 55
Cc1ccccc1/C=N/Nc1nc2ccccc2[nH]1	none
Cc1ccc(NC(=O)c2cc(N3C(=O)C=CC3=O)ccc2N2CCOCC2)cc1Cl	Mcl1-Noxa inh 56
O=C(CN1CCN(c2cccc(C(F)(F)F)c2)CC1)Nc1cccc(C(F)(F)F)c1	14-3-3 Bad PPI 74
Cc1ccc([N+](=O)[O-])cc1-c1ccc(/C=C(\C#N)c2[nH]nc(N)c2C#N)o1	Mcl1-Bid inh 79, Mcl1-Noxa inh 68, 14-3-3 Bad PPI 72[fluorescence artefact?], p47phox inh 38
O=C(Cn1cnc2ccccc21)N/N=C/c1ccccc1[N+](=O)[O-]	none
Cn1ncc(Cl)c1C(=O)N1CCOCC1	none
CC(C)(C)c1cc(=O)n(-c2ccccc2)[nH]1	none
CC1=NOC(=O)/C1=C\c1ccc(-c2ccc(Br)cc2C(=O)O)o1	none
COc1ccc2c(c1)c(=O)oc1cc3oc(C)c(C)c3cc12	Mcl1-Bid inh 67, Mcl1-Noxa inh 56
CC(=O)N1c2ccccc2C2(O)N=C(C)SC12 (stereo not drawn)	Mcl1-Noxa inh 55
Cc1ccc(C(=O)N2CCOCC2)c(F)c1F	none
O=S(=O)(Nc1ncnc2sc3c(c12)CCC3)c1ccc(Cl)s1	none
Cn1c(=O)c2c(nc(OCc3ccc4c(c3)OCO4)n2Cc2ccccc2Cl)n(C)c1=O	Mcl1-Bid inh 50.8
CC(=O)C1=C(C)NC(=O)CC1c1ccccc1Cl (stereo not drawn)	none
Nc1nc(N)c(N=Nc2ccc(S(N)(=O)=O)cc2)c(=O)[nH]1	none (no result: Bim-Mcl-1)
CCn1c(=N)n(CC(=O)c2cccc([N+](=O)[O-])c2)c2ccccc21	14-3-3 Bad PPI 74[fluorescence artefact?]
Cc1ccc(/C(CSc2nccn2-c2ncc(C(F)(F)F)cc2Cl)=N\O)cc1	p47phox inh active
Cc1ccc2cc(/C=N/NC(=O)[C@H](C)NC(=O)OC(C)(C)C)c(Cl)nc2c1	none
CC(C)N(C(=O)c1sc2cc([N+](=O)[O-])ccc2c1Cl)C(C)C	Mcl1-Bid inh 97
CCCCCc1nc2c(=O)[nH]c3ccccc3c2o1	Mcl1-Noxa inh 77
O=C(CC1NCCNC1=O)Nc1cccc([N+](=O)[O-])c1 (stereo not drawn)	Bim-Mcl-1 58
O=c1oc2ccccc2cc1-c1csc(NN=C2CCCCC2)n1	none
CN(CC(=O)Nc1ccccc1Cl)CC(=O)Nc1ccccc1[N+](=O)[O-]	none
CC1CCN(CC(=O)NC(=O)NCc2ccccc2)CC1	none
CCOc1ccc(/C=N/NC(=O)c2cc(-c3cccn3C)n[nH]2)cc1	none
COc1cccc(NC(=O)CSc2nc3ccccc3n2C)c1	Mcl1-Bid inh 85
COC(=O)C(O)(NC(=O)c1ccncc1)C(F)(F)F (stereo not drawn)	none (no result: Bim-Mcl-1)
O=C(O)c1ccc(CS(=O)(=O)Cc2ccccc2F)o1	Mcl1-Bid inh 92
Cn1c(-c2ccc(F)cc2)cnc1NCc1cccc(F)c1	14-3-3 Bad PPI 79
Cc1ccc(Nc2cc(-n3nc(C)cc3C)ncn2)c(C)c1	Mcl1-Noxa inh 56.4
CCOC(=O)c1ccc(Nc2ccc(-c3ccc(OC)c(OC)c3)nn2)cc1	14-3-3 Bad PPI 81
COc1ccc(NC(=O)c2nc3nccc(C)n3n2)cn1	none
O=C(Oc1ccc(NC2=C(Cl)C(=O)c3ccccc3C2=O)cc1)c1ccc([N+](=O)[O-])cc1	Mcl1-Bid inh 70, Mcl1-Noxa inh 92
COc1ccc(CC(=O)NNC(=O)c2nn(Cc3ccccc3)c(=O)c3ccccc23)cc1OC	p47phox inh 142 (no result: Bim-Mcl-1)
COCc1cc(N2CCCC2)nc(-c2ccccc2)n1	none
CC(=O)c1c(C)[nH]c(C(=O)OCc2nnc(-c3ccccc3)o2)c1C	Mcl1-Bid inh 51
Cc1ccc(-c2nnc(Cc3ccc(Cl)cc3)o2)cc1	Bim-Mcl-1 40
O=C(NCc1ccco1)c1ccc(N2CCCC2=O)cc1	none
O=C(CSc1ccccn1)Nc1ccc2c(c1)C(=O)c1ccccc1C2=O	Mcl1-Bid inh 77, Mcl1-Noxa inh 72
COc1cc(OC)cc(-c2cc3nc(C)c(CCC(=O)O)c(C)n3n2)c1	Mcl1-Bid inh 62
COc1ccc2c(c1)OC1=C(C(=O)CCC1)C2C1=C(O)CCCC1=O (stereo not drawn)	14-3-3 Bad PPI 73
CCOc1ccc(NC(=O)Cn2sc3nc(C)cc(C)c3c2=O)cc1	Mcl1-Noxa inh 51, p47phox inh 40 (no result: Bim-Mcl-1)
CN(C)c1cccc(NC(=O)C2(C)CC2(Cl)Cl)c1 (stereo not drawn)	Bim-Mcl-1 84
Cc1nc(NC(=O)/C=C/c2ccco2)sc1C	Mcl1-Noxa inh 58
CC(C)(C)C1=CC=C(C(C)(C)C)C(=O)C1=O	Mcl1-Noxa inh 89 (no result: Bim-Mcl-1)
[O-]/C(=C(\C(=S)Nc1cccc2ccccc12)[n+]1ccccc1)c1cccs1	14-3-3 Bad PPI 84
O=C(CSc1nc2ccccc2c2nc3ccccc3n12)NCc1ccco1	Mcl1-Bid inh 86
O=C1CCCC(O)=C1C(C#Cc1ccccc1)C1=C(O)CCCC1=O	Mcl1-Noxa inh 52
O=C(CSc1n[nH]c(=O)[nH]c1=O)Nc1ccc2c(c1)C(=O)c1ccccc1C2=O	Mcl1-Bid inh 61, Mcl1-Noxa inh 101 (no result: Bim-Mcl-1)
Nc1cc2c(cc1[N+](=O)[O-])OCO2	Mcl1-Noxa inh 79.3 (no result: p47phox inh)
